Counter-ions that a name gives are not always drawn.
Experiments:
Settings in all cases: incubation time: 27 h, anaerobic, 37 °C;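 for the amine columns active = adjusted P below 0.05 in both replicates with a change the same way and a mean fold change under 0.8 or over 1.25; inactive = the rest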
[1] = system: Clostridium sporogenes DSM 1664; test: growth (OD595) fold change vs plate DMSO controls (fold change (ratio)); higher = more growth
Summary of the method: (§1)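 The 96-well mGAM cultures had been kept anaerobic for 27 h at 37 °C before being shaken and read at 595 nm. Blank subtraction, compound background correction with 20 µM compound solutions in water, and a calibration factor of 5 turned the readings into OD. Growth is given as the fold change versus the median of plate DMSO controls. Fold changes above 1.5 were set to NA, and the values are means of 2 biological replicates.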

Escherichia coli IAI1 [2] = test: as above
Summary of the method: as §1

[3] = system: Klebsiella aerogenes DSM 30053; test: as above
Summary of the method: as §1

[4] = system: Ruminococcus gnavus DSM 108212; test: as above
Summary of the method: as §1

[5] = system: Klebsiella aerogenes DSM 30053; test: fold change of Histamine concentration vs plate DMSO controls (fold change (ratio)); higher = more amine produced, active = hit call of the paper (significant change in both replicates, either direction)
Summary of the method: (§2)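 Anaerobic mGAM cultures of four gut bacterial strains were grown at 37 °C for 27 h in 80 µL wells, starting at OD 0.1 before 1:1 dilution. Compounds were at 20 µM final (sweeteners 50 µM). Whole cultures were extracted with cold acetonitrile/methanol containing 0.1% formic acid and centrifuged. Amines were quantified by LC–triple-quadrupole MS (dynamic MRM) against external calibration curves and drift-corrected within batch. Each value is the fold change versus plate DMSO controls, averaged over 2 biological replicates.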

[6] = system: Clostridium sporogenes DSM 1664; test: fold change of Tryptamine concentration vs plate DMSO controls (fold change (ratio)); higher = more amine produced, active = hit call of the paper (significant change in both replicates, either direction)
Summary of the method: as §2

[7] = system: Ruminococcus gnavus DSM 108212; test: as above
Summary of the method: as §2

Escherichia coli IAI1 [8] = test: fold change of Putrescine concentration vs plate DMSO controls (fold change (ratio)); higher = more amine produced, active = hit call of the paper (significant change in both replicates, either direction)
Summary of the method: as §2

[9] = system: Klebsiella aerogenes DSM 30053; test: as above
Summary of the method: as §2

Escherichia coli IAI1 [10] = test: fold change of Cadaverine concentration vs plate DMSO controls (fold change (ratio)); higher = more amine produced, active = hit call of the paper (significant change in both replicates, either direction)
Summary of the method: as §2

[11] = system: Klebsiella aerogenes DSM 30053; test: as above
Summary of the method: as §2

[12] = system: Ruminococcus gnavus DSM 108212; test: fold change of 2-Phenylethylamine concentration vs plate DMSO controls (fold change (ratio)); higher = more amine produced, active = hit call of the paper (significant change in both replicates, either direction)
Summary of the method: as §2

| SMILES | growth [1] | growth (Escherichia coli IAI1 [2]) | growth [3] | growth [4] | fold change of Histamine concentration [5] | fold change of Tryptamine concentration [6] | fold change of Tryptamine concentration [7] | fold change of Putrescine concentration (Escherichia coli IAI1 [8]) | fold change of Putrescine concentration [9] | fold change of Cadaverine concentration (Escherichia coli IAI1 [10]) | fold change of Cadaverine concentration [11] | fold change of 2-Phenylethylamine concentration [12] |
| --- | --- | --- | --- | --- | --- | --- | --- | --- | --- | --- | --- | --- |
| CC(/C=C1\SC(=S)N(CC(=O)O)C1=O)=C\c1ccccc1 [Epalrestat] (20 µM) | 1.15 | 0.964 | 1.05 | 0.896 | 1.05 (inactive) | 1.01 (inactive) | 1.16 (inactive) | 1.14 (inactive) | 0.992 (inactive) | 0.932 (inactive) | 1.12 (inactive) | 1.44 (inactive) |
| COc1ccc(C(=O)NCc2ccc(OCCN(C)C)cc2)cc1OC [Itopride] (20 µM) | 1.15 | 1.1 | 1.08 | 1.2 | 0.925 (inactive) | 1.05 (inactive) | 1.04 (inactive) | 1.09 (inactive) | 0.98 (inactive) | 0.942 (inactive) | 1.06 (inactive) | 1.04 (inactive) |
| CS(=O)(=O)c1ccc([C@@H](O)[C@@H](CF)NC(=O)C(Cl)Cl)cc1 [Florfenicol] (20 µM) | 0 | 0.0375 | 0.0697 | 0.306 | 0.0871 (active) | 0.0346 (active) | 0.122 (active) | 0.217 (active) | 0.459 (inactive) | 0.177 (active) | 0.508 (inactive) | 0.143 (active) |
| C[C@H]1C[C@@H]2[C@H]([C@@H](O)C[C@@]3(C)[C@H]2CC[C@]3(O)C(=O)CO)[C@@]2(C)C=CC(=O)C=C12 [Methylprednisolone, 6-alpha] (20 µM) | 0.939 | 0.956 | 1.01 | 0.836 | 0.992 (inactive) | 1.03 (inactive) | 1.01 (inactive) | 0.991 (inactive) | 1.05 (inactive) | 1.03 (inactive) | 1.04 (inactive) | 1.03 (inactive) |
| Cc1cc(O)c(C(=O)N[C@@H](C(=O)N[C@@H]2C(=O)N3C(C(=O)O)=C(CSc4nnnn4C)CS[C@H]23)c2ccc(O)cc2)cn1 [Cefpiramide] (20 µM) | 0 | 0.0131 | 0.61 | 0 | 0.829 (inactive) | 0.0275 (active) | 0.0434 (active) | 0.516 (inactive) | 0.981 (inactive) | 1.92 (active) | 1.08 (inactive) | 0.0464 (active) |
| COc1cc2nc(N3CCN(C(=O)C4COc5ccccc5O4)CC3)nc(N)c2cc1OC (stereo unspecified) [Doxazosin mesylate] (20 µM) | 0.926 | 0.974 | 0.995 | 1.13 | 1.01 (inactive) | 1.1 (inactive) | 0.943 (inactive) | 1.02 (inactive) | 1 (inactive) | 0.983 (inactive) | 0.991 (inactive) | 0.932 (inactive) |
| CCCCCCCN(CC)CCCC(O)c1ccc(NS(C)(=O)=O)cc1 (stereo unspecified) [Ibutilide fumarate] (20 µM) | 1.13 | 1.12 | 1.09 | 1.08 | 0.925 (inactive) | 0.904 (inactive) | 0.952 (inactive) | 1.03 (inactive) | 0.989 (inactive) | 1.02 (inactive) | 1.01 (inactive) | 0.903 (inactive) |
| COc1ccc2[nH]c([S+]([O-])Cc3ncc(C)c(OC)c3C)nc2n1 (stereo unspecified) [Tenatoprazole] (20 µM) | 1 | 1.06 | 1.04 | 1.14 | 0.985 (inactive) | 1.03 (inactive) | 1.01 (inactive) | 1.06 (inactive) | 0.996 (inactive) | 0.977 (inactive) | 0.995 (inactive) | 1.01 (inactive) |
| C[C@@H]1[C@H](O)[C@@H](C)/C=C/C=C/C=C/C=C/C=C/C=C/C=C/[C@H](O[C@@H]2O[C@H](C)[C@@H](O)[C@H](N)[C@@H]2O)C[C@@H]2O[C@](O)(C[C@@H](O)C[C@@H](O)[C@H](O)CC[C@@H](O)C[C@@H](O)CC(=O)O[C@H]1C)C[C@H](O)[C@H]2C(=O)O [Amphotericin B] (20 µM) | 0.881 | 1.01 | 0.982 | 0.469 | 1.01 (inactive) | 0.985 (inactive) | 1.09 (inactive) | 1.23 (inactive) | 0.957 (inactive) | 1.09 (inactive) | 1.14 (inactive) | 1.25 (inactive) |
| CC(C(=O)O)c1ccc(N2CC=CC2)c(Cl)c1 (stereo unspecified) [Pirprofen] (20 µM) | 1.03 | 1.01 | 0.978 | 0.973 | 1.04 (inactive) | 0.987 (inactive) | 1.06 (inactive) | 1.04 (inactive) | 0.957 (inactive) | 0.95 (inactive) | 0.981 (inactive) | 1.15 (inactive) |
| O=C1Nc2ccc(Cl)cc2[C@@](C#CC2CC2)(C(F)(F)F)O1 [Efavirenz] (20 µM) | 1.25 | 1.01 | 1.02 | 1.22 | 0.986 (inactive) | 1.02 (inactive) | 0.936 (inactive) | 1.04 (inactive) | 0.985 (inactive) | 1.02 (inactive) | 0.997 (inactive) | 0.935 (inactive) |
| CCn1cc(C(=O)O)c(=O)c2cnc(N3CCCC3)nc21 [Piromidic acid] (20 µM) | 1.09 | 1.01 | 1 | 0.973 | 0.944 (inactive) | 1.02 (inactive) | 1.06 (inactive) | 0.913 (inactive) | 1.02 (inactive) | 1.06 (inactive) | 0.999 (inactive) | 1.09 (inactive) |
| CCCc1nn(C)c2c(=O)[nH]c(-c3cc(S(=O)(=O)N4CCN(C)CC4)ccc3OCC)nc12 [Sildenafil] (20 µM) | 1.23 | 1.01 | 1.02 | 1.14 | 0.993 (inactive) | 1.06 (inactive) | 1.15 (inactive) | 0.921 (inactive) | 0.98 (inactive) | 0.87 (inactive) | 1.04 (inactive) | 1.24 (inactive) |
| S=C([S-])NCCNC(=S)[S-].S=C([S-])NCCNC(=S)[S-].[Mn+2].[Zn+2] (20 µM) | 0.889 | 0.959 | 0.994 | 1.01 | 0.985 (inactive) | 1.14 (inactive) | 1.12 (inactive) | 1.02 (inactive) | 0.852 (inactive) | 0.85 (inactive) | 1.07 (inactive) | 1.21 (inactive) |
| c1ccc2c(CC3=NCCN3)cccc2c1 [Naphazoline hydrochloride] (20 µM) | 0.845 | 0.633 | 0.644 | 0.57 | 1.01 (inactive) | 1.01 (inactive) | 1.01 (inactive) | 0.978 (inactive) | 1 (inactive) | 0.96 (inactive) | 1 (inactive) | 0.994 (inactive) |
| CCCC(=O)N1CCCN(c2nc(N)c3cc(OC)c(OC)cc3n2)CC1 [Bunazosin hydrochloride] (20 µM) | 1.05 | 1.05 | 1 | 1.06 | 1.04 (inactive) | 1.02 (inactive) | 1 (inactive) | 0.989 (inactive) | 0.996 (inactive) | 0.996 (inactive) | 0.984 (inactive) | 1.03 (inactive) |
| CNC(=C[N+](=O)[O-])NCCSCc1csc(CN(C)C)n1 [Nizatidine] (20 µM) | 1.13 | 1.02 | 1.01 | 1.09 | 1.04 (inactive) | 0.99 (inactive) | 0.971 (inactive) | 0.988 (inactive) | 1.03 (inactive) | 0.984 (inactive) | 1 (inactive) | 0.954 (inactive) |
| C[C@H]1O[C@@H](O[C@H]2[C@@H](O)C[C@H](O[C@H]3[C@@H](O)C[C@H](O[C@H]4CC[C@@]5(C)[C@H](CC[C@@H]6[C@@H]5C[C@@H](O)[C@]5(C)[C@@H](C7=CC(=O)OC7)CC[C@]65O)C4)O[C@@H]3C)O[C@@H]2C)C[C@H](O)[C@@H]1O [Digoxin] (20 µM) | 1.14 | 0.971 | 0.995 | 0.945 | 1.05 (inactive) | 1 (inactive) | 1.02 (inactive) | 1.01 (inactive) | 0.999 (inactive) | 0.992 (inactive) | 0.991 (inactive) | 1.03 (inactive) |
| CCOC(=O)c1c(N)sc2c1CCN(Cc1ccccc1)C2 [Tinoridine hydrochloride] (20 µM) | 1.15 | 0.977 | 0.967 | 1.14 | 1.03 (inactive) | 0.982 (inactive) | 0.922 (inactive) | 1.01 (inactive) | 1 (inactive) | 0.954 (inactive) | 0.976 (inactive) | 0.875 (inactive) |
| C[C@@](Cc1ccc(O)c(O)c1)(NN)C(=O)O [Carbidopa] (20 µM) | 0.93 | 0.989 | 1.03 | 0.905 | 0.98 (inactive) | 1.04 (inactive) | 1 (inactive) | 1.05 (inactive) | 1.01 (inactive) | 0.994 (inactive) | 1 (inactive) | 0.963 (inactive) |
| CC(C)CN(C[C@@H](O)[C@H](Cc1ccccc1)NC(=O)O[C@H]1CCOC1)S(=O)(=O)c1ccc(N)cc1 [Amprenavir] (20 µM) | 1.1 | 1.05 | 0.974 | 0.947 | 0.92 (inactive) | 0.952 (inactive) | 1.07 (inactive) | 1.14 (inactive) | 1.01 (inactive) | 0.952 (inactive) | 1.03 (inactive) | 1.08 (inactive) |
| CO/N=C(\C(=O)N[C@@H]1C(=O)N2C(C(=O)OCOC(=O)C(C)(C)C)=C(/C=C\c3scnc3C)CS[C@H]12)c1csc(N)n1 [Cefditoren Pivoxil] (20 µM) | 0.809 | 1.11 | 1.03 | 0.996 | 0.988 (inactive) | 0.951 (inactive) | 1 (inactive) | 0.864 (inactive) | 1.12 (inactive) | 1.18 (inactive) | 1.05 (inactive) | 1.01 (inactive) |
| NS(=O)(=O)c1cc2c(cc1C(F)(F)F)NCNS2(=O)=O [Hydroflumethiazide] (20 µM) | 0.947 | 1.05 | 0.989 | 0.941 | 0.965 (inactive) | 0.92 (inactive) | 0.987 (inactive) | 1.06 (inactive) | 1.01 (inactive) | 1 (inactive) | 1.01 (inactive) | 0.935 (inactive) |

— the supplement of paper PMC12494721
